This is an account of results in PubChem BioAssay (EPA / NIEHS).

One may read the AC50 as the midpoint of the concentration-response curve, whichever way the signal moves.

Results filed as inconclusive are left out. Activity calls are given as the source filed them. Rule for the calls: active = hit-call score of the fitted dose curve at least 0.9, where 1 is the maximum; inconclusive = response in the unintended direction; inactive = score below 0.9.

In test [1] the target is human Neonicotinoid receptor (NNR), CHRNA2 (gene 1135) (UniProt Q15822). As to the kind of experiment: NVS_LGIC_hNNR_NBungSens: NovaScreen (NVS) Ligand-Gated Ion Channel Assay for human Neonicotinoid receptor (NNR) (AID 2283313). The method, then: NVS_LGIC_hNNR_NBungSens is a biochemical, single-readout assay that uses extracted gene-proteins from Human neuroblastoma membrane cells in a tissue-based cell-free assay. Measurements were taken 2 hours after chemical dosing in a 48-well plate.NVS_LGIC_hNNR_NBungSens is one of one assay component(s) measured or calculated from the NVS_LGIC_hNNR_NBungSens assay. It is designed to make measurements of radioligand binding, a form of binding reporter, as detected with scintillation counting signals by Filter-based radiodetection technology.Data from the assay component NVS_LGIC_hNNR_NBungSens was analyzed into 1 assay endpoint. This assay endpoint, NVS_LGIC_hNNR_NBungSens, was analyzed in the positive analysis fitting direction relative to DMSO as the negative control and baseline of activity. Using a type of binding reporter, loss-of-signal activity can be used to understand changes in the binding as they relate to the gene CHRNA2. Furthermore, this assay endpoint can be referred to as a primary readout, because the performed assay has only produced 1 assay endpoint. To generalize the intended target to other relatable targets, this assay endpoint is annotated to the ion channel intended target family, where the subfamily is ligand-gated ion channel. […]

For test [2], the target named is rat Vasopressin 1 Receptor (V1), Avpr1a (gene 25107) (UniProt P30560). As to the kind of experiment: NVS_GPCR_rV1: NovaScreen (NVS) G Protein-Coupled Receptor Assay for rat Vasopressin 1 Receptor (V1) (AID 2283316). An outline of the steps:
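Radioligand binding on rat liver membranes, 1.5 h incubation, filter-based scintillation counting. Single 25 uM screen in duplicate; chemicals meeting threshold (e.g. 30% inhibition) run in concentration-response up to 50 uM.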

Test [3] deals with Voltage-dependent N-type calcium channel subunit alpha-1B (Rattus norvegicus) (UniProt Q02294). As to the kind of experiment: NVS_IC_rCaChN: NovaScreen (NVS) Ion Channel Assay for rat Calcium Channel, Type N (CaChN) (AID 2283317).
For test [4], the target named is bovine Gamma-Aminobutyric Acid Type A Receptor BDZ, alpha 1 site (GABARa1), GABRA1 (gene 780973) (UniProt P08219). Put plainly: NVS_LGIC_bGABARa1: NovaScreen (NVS) Ligand-Gated Ion Channel Assay for bovine Gamma-Aminobutyric Acid Type A Receptor BDZ, alpha 1 site (GABARa1) (AID 2283321). An outline of the steps: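 Radioligand competition binding on bovine cortical membranes, 0.75 h, filter-based scintillation counting. Primary single concentration 25 uM in duplicate; actives rerun in concentration-response to 50 uM max. Loss of signal fitted versus DMSO.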
Chain of bovine Gamma-Aminobutyric Acid Type A Receptor BDZ, alpha 1 site (GABARa1), GABRA1 (gene 780973) (P08219 whole entry, looked up): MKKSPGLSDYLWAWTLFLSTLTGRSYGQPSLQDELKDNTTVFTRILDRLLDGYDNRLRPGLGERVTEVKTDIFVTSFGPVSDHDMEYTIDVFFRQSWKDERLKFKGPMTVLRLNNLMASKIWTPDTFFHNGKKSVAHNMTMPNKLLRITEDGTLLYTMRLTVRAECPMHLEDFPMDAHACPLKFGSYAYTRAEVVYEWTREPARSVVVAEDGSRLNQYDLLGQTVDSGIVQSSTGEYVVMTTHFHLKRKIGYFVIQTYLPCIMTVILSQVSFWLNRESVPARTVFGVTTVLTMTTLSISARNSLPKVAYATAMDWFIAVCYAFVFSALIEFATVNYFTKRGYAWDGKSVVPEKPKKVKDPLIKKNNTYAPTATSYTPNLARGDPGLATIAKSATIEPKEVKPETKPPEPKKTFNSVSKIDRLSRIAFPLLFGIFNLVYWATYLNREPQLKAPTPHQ

Chain of human Neonicotinoid receptor (NNR), CHRNA2 (gene 1135) (Q15822 whole entry, looked up): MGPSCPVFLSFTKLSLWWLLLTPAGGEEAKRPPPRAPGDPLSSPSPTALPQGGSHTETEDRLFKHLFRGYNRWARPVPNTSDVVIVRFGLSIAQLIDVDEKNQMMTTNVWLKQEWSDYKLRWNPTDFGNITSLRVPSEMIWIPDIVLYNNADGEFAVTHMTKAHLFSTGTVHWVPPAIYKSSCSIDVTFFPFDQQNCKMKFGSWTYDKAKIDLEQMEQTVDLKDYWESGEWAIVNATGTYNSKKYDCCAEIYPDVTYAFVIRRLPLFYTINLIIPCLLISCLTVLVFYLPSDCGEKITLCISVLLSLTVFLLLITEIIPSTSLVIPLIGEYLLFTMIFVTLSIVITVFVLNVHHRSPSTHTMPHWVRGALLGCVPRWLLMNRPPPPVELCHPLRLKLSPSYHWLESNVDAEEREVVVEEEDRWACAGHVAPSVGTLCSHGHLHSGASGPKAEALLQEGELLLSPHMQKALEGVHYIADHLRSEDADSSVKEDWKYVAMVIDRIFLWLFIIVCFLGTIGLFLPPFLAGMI
Chain of rat Vasopressin 1 Receptor (V1), Avpr1a (gene 25107) (P30560 whole entry, looked up): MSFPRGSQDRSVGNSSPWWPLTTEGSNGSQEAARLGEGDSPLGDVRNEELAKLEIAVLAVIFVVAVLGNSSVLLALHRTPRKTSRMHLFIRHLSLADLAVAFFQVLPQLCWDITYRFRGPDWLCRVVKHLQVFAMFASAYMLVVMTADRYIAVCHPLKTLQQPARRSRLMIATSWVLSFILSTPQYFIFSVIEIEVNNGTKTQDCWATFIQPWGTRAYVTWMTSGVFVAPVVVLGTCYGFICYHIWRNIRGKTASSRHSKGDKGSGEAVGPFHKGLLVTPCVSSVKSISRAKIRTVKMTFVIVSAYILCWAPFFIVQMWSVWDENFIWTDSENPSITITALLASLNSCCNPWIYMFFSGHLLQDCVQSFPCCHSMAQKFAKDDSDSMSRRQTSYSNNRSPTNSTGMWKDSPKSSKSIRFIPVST

For `Cc1ccc(-c2c(Cl)nc(C#N)n2S(=O)(=O)N(C)C)cc1`, in test [1], the AC50 was 1.21 µM (active).
As for `CO/C=C(/C(=O)OC)c1ccccc1Oc1cc(Oc2ccccc2C#N)ncn1`, in test [2], the AC50 is 26.4 µM (active).
On to `CCNc1nc(Cl)nc(NCC)n1`, for which the result in test [3] was inactive.
On the same count and under the same terms, the value for `CCCCOC(=O)c1ccccc1C(=O)OCCCC` was “inactive”.
As for `COc1nc(C)nc(NC(=O)NS(=O)(=O)c2ccccc2Cl)n1`, in test [4], the result was inactive.
Take `CCOC(=O)C(Cl)Cc1cc(-n2nc(C)n(C(F)F)c2=O)c(F)cc1Cl` (stereo unspecified): the result in test [4] was inactive.
